# Columns and labels:
# [1] = system: Vero E6 infected with SARS-CoV-2; test: morphology score (similarity to uninfected cells); higher = more like uninfected cells; details: 24 h
# [2] = system: Vero E6 infected with SARS-CoV-2; test: SARS-CoV-2 infection rate relative to infected DMSO; higher = more infection, active = 60 or less; details: 24 h
compound,measurement,setting,value
CCC[C@@H]1C[C@@H](C(=O)N[C@@H]([C@H]2O[C@H](SC)[C@H](O)[C@@H](O)[C@H]2O)[C@H](C)Cl)N(C)C1 (10 µM),morphology score,[1],-0.131
same,SARS-CoV-2 infection rate,[2],102% (inactive)
CC(=O)NCCc1c(Cc2ccccc2)[nH]c2ccccc12 [luzindole] (10 µM),morphology score,[1],0.0073
same,SARS-CoV-2 infection rate,[2],99% (inactive)
CON(C)C(=O)N1N=C(c2cc(F)ccc2F)S[C@@]1(CCCN)c1ccccc1 [filanesib] (0.833333 µM),morphology score,[1],-0.306
same,SARS-CoV-2 infection rate,[2],99% (inactive)
CNC(=O)c1ccc2cc([C@@]3(O)CCn4cncc43)ccc2c1 [orteronel] (10 µM),morphology score,[1],0.0827
same,SARS-CoV-2 infection rate,[2],106% (inactive)
O=C(c1ccc(OCCCc2c[nH]cn2)cc1)C1CC1 [ciproxifan] (10 µM),morphology score,[1],0.181
same,SARS-CoV-2 infection rate,[2],95.5% (inactive)
C(#CCN1CCCC1)CN1CCCC1 [tremorine] (10 µM),morphology score,[1],0.107
same,SARS-CoV-2 infection rate,[2],96% (inactive)
CCNC(=O)[C@H]1O[C@@H](n2cnc3c(N)ncnc32)[C@H](O)[C@@H]1O (10 µM),morphology score,[1],0.184
same,SARS-CoV-2 infection rate,[2],92% (inactive)
NCCc1c[nH]c2ccc(O)cc12 [serotonin] (10 µM),morphology score,[1],0.0634
same,SARS-CoV-2 infection rate,[2],108% (inactive)
NCCCCCNCC12CC3CC(CC(C3)C1)C2 (10 µM),morphology score,[1],0.229
same,SARS-CoV-2 infection rate,[2],97.5% (inactive)
CCCC(CCC)C(=O)NCC(N)=O [valrocemide] (10 µM),morphology score,[1],0.062
same,SARS-CoV-2 infection rate,[2],108% (inactive)
NCCCCCc1c[nH]cn1 [impentamine] (10 µM),morphology score,[1],0.128
same,SARS-CoV-2 infection rate,[2],92.5% (inactive)
C#C[C@]1(O)CC[C@H]2[C@@H]3CCC4=CC(=O)CC[C@@H]4[C@H]3CC[C@@]21CC [norgestrel] (10 µM),morphology score,[1],0.191
same,SARS-CoV-2 infection rate,[2],102% (inactive)
CCOC(=O)C1=C(C)NC(C)=C(C(=O)OC)[C@@H]1c1cccc([N+](=O)[O-])c1 (racemic) [nitrendipine] (10 µM),morphology score,[1],-0.062
same,SARS-CoV-2 infection rate,[2],112% (inactive)
NCCCCCC(=O)O [aminocaproic-acid] (10 µM),morphology score,[1],0.136
same,SARS-CoV-2 infection rate,[2],89.5% (inactive)
Cc1ccc2c(N3CCN(CCc4cccc(N5CCNC5=O)c4)CC3)cccc2n1 (10 µM),morphology score,[1],0.325
same,SARS-CoV-2 infection rate,[2],84% (inactive)
COc1cc2c(cc1OC)-c1c(C)c3ccc(OC)c(OC)c3c[n+]1CC2 [dehydrocorydaline] (10 µM),morphology score,[1],0.0289
same,SARS-CoV-2 infection rate,[2],104% (inactive)
c1ccc(-c2oc3ncnc(NC[C@@H]4CCCO4)c3c2-c2ccccc2)cc1 (10 µM),morphology score,[1],0.0044
same,SARS-CoV-2 infection rate,[2],106% (inactive)
CCS(=O)(=O)CCn1c([N+](=O)[O-])cnc1C [tinidazole] (10 µM),morphology score,[1],0.142
same,SARS-CoV-2 infection rate,[2],108% (inactive)
O=Nc1c(O)[nH]c2c(Cl)c(Cl)ccc12 (10 µM),morphology score,[1],0.117
same,SARS-CoV-2 infection rate,[2],93.5% (inactive)
O=C(O)c1cn(-c2ccc(F)cc2)c2cc(N3CCNCC3)c(F)cc2c1=O [sarafloxacin] (10 µM),morphology score,[1],0.213
same,SARS-CoV-2 infection rate,[2],93% (inactive)
CC(C)(N)c1cc(C(=O)N[C@@H]2CCc3ccc(Oc4ccnc5c4CCC(=O)N5)cc3C2)cc(C(F)(F)F)c1 (0.833333 µM),morphology score,[1],0.227
same,SARS-CoV-2 infection rate,[2],99% (inactive)
CCOc1cc(C(=O)Nc2ccc(Cl)c(-c3nc4ccccc4[nH]3)c2)cc(OCC)c1OCC (10 µM),morphology score,[1],-0.0242
same,SARS-CoV-2 infection rate,[2],100% (inactive)
CCOC(=O)C(=O)Nc1cccc(OC)c1C(N)=O (10 µM),morphology score,[1],-0.179
same,SARS-CoV-2 infection rate,[2],102% (inactive)
Cc1c(S(=O)(=O)O)oc2c1C(=O)C(=O)c1c-2ccc2c1CCCC2(C)C [sodium-tanshinone-II-A-sulfonate] (10 µM),morphology score,[1],0.0001
same,SARS-CoV-2 infection rate,[2],110% (inactive)
CCCC(C)C1(CC)C(=O)NC(=S)NC1=O (configuration not stated) [thiopental] (10 µM),morphology score,[1],0.132
same,SARS-CoV-2 infection rate,[2],110% (inactive)
N[C@H]1C[C@@H]1c1ccc(-c2cccc(O)c2)cc1 (10 µM),morphology score,[1],0.246
same,SARS-CoV-2 infection rate,[2],87% (inactive)
Cc1cc(C)cc(C(=O)N(C)[C@H](Cc2ccc(-c3ccccc3)cc2)C(=O)N[C@@H](Cc2c[nH]c3ccccc23)C(=O)O)c1 (10 µM),morphology score,[1],0.0271
same,SARS-CoV-2 infection rate,[2],95% (inactive)
CCOC(=O)[C@H](CCc1ccccc1)N[C@@H](C)C(=O)N1Cc2ccccc2C[C@H]1C(=O)O [quinapril] (10 µM),morphology score,[1],-0.145
same,SARS-CoV-2 infection rate,[2],109% (inactive)
O=C(CCCl)NCCc1ccccc1 [fenaclon] (10 µM),morphology score,[1],0.0663
same,SARS-CoV-2 infection rate,[2],102% (inactive)
C[C@@H](NC(=O)c1ncnc(N)c1Cl)c1ncc(C(=O)Nc2cc(C(F)(F)F)c(Cl)cn2)s1 (10 µM),morphology score,[1],-0.0506
same,SARS-CoV-2 infection rate,[2],108% (inactive)
Cc1[nH]c(=O)c(C#N)cc1-c1ccncc1 [milrinone] (10 µM),morphology score,[1],0.236
same,SARS-CoV-2 infection rate,[2],93.5% (inactive)
Nc1nnc(-c2cccc(Cl)c2Cl)c(N)n1 [lamotrigine] (10 µM),morphology score,[1],0.0194
same,SARS-CoV-2 infection rate,[2],110% (inactive)
Cc1ccccc1N(C)C(=O)c1ccc([S+]([O-])c2nccs2)c([N+](=O)[O-])c1 (configuration not stated) (0.833333 µM),morphology score,[1],-0.0736
same,SARS-CoV-2 infection rate,[2],81% (inactive)
CCCCc1oc2ccc(NS(C)(=O)=O)cc2c1C(=O)c1ccc(OCCCN(CCCC)CCCC)cc1 [dronedarone] (0.833333 µM),morphology score,[1],-0.0676
same,SARS-CoV-2 infection rate,[2],116% (inactive)
COc1cc(Br)c(S(=O)(=O)Nc2ccc(Cl)c(O[C@@H]3CCN(C)C3)c2)cc1OC (10 µM),morphology score,[1],-0.105
same,SARS-CoV-2 infection rate,[2],102% (inactive)
O=C(O)c1cc(=O)c2ccccc2[nH]1 [kynurenic-acid] (10 µM),morphology score,[1],0.122
same,SARS-CoV-2 infection rate,[2],97% (inactive)
Cc1nn(C)c2nc(NNC(=O)Nc3cc(Cl)nc(Cl)c3)cc(C(C)C)c12 (10 µM),morphology score,[1],0.0785
same,SARS-CoV-2 infection rate,[2],108% (inactive)
N[C@@H]1c2cccnc2[C@H](OC(=O)N2CCC(n3c(=O)[nH]c4ncccc43)CC2)CC[C@H]1c1cccc(F)c1F [rimegepant] (10 µM),morphology score,[1],0.177
same,SARS-CoV-2 infection rate,[2],96.5% (inactive)
c1cncc(CN2CCC(n3ncc4c(N5CCOCC5)nc(-c5ccc6[nH]ccc6c5)nc43)CC2)c1 (0.833333 µM),morphology score,[1],0.491
same,SARS-CoV-2 infection rate,[2],69% (inactive)
CCC(CC)C(c1ccc(Nc2nc3ccccc3s2)cc1)n1cncn1 (configuration not stated) [talarozole] (10 µM),morphology score,[1],0.326
same,SARS-CoV-2 infection rate,[2],74.5% (inactive)
CCCCCCCCCCCCCCOc1ccc(C(=O)O)o1 (0.833333 µM),morphology score,[1],0.208
same,SARS-CoV-2 infection rate,[2],96.5% (inactive)
COc1ccc(-c2ccc3cc(C(=O)O)ccc3c2)cc1C12CC3CC(CC(C3)C1)C2 [adapalene] (10 µM),morphology score,[1],-0.091
same,SARS-CoV-2 infection rate,[2],104% (inactive)
Oc1ccc(-c2nc3cc(O)cc(Br)c3o2)cc1 (10 µM),morphology score,[1],0.128
same,SARS-CoV-2 infection rate,[2],94.5% (inactive)
CCOC(=O)C1=C(C)NC(C)=C(C(=O)OCC)C1c1ccccc1/C=C/C(=O)OC(C)(C)C [lacidipine] (10 µM),morphology score,[1],0.101
same,SARS-CoV-2 infection rate,[2],106% (inactive)
CCN(CCNC(=O)Nc1ccccc1Br)c1cccc(C)c1 (10 µM),morphology score,[1],-0.0408
same,SARS-CoV-2 infection rate,[2],112% (inactive)
COc1ccc(-c2cc3nccn3c(Nc3ncccc3C(N)=O)n2)cc1OC (0.833333 µM),morphology score,[1],0.46
same,SARS-CoV-2 infection rate,[2],27% (active)
CC(C)(C)NC[C@H](O)COc1nsnc1N1CCOCC1 [timolol] (10 µM),morphology score,[1],-0.002
same,SARS-CoV-2 infection rate,[2],98.5% (inactive)
COc1ccc(C(=O)Nc2sc3c(c2C(N)=O)CCCC3)cc1OC (10 µM),morphology score,[1],-0.0466
same,SARS-CoV-2 infection rate,[2],96.5% (inactive)
CO[C@H]1C[C@@H]2CC[C@@H](C)[C@@](O)(O2)C(=O)C(=O)N2CCCC[C@H]2C(=O)O[C@H]([C@H](C)C[C@@H]2CC[C@H](n3cnnn3)[C@H](OC)C2)CC(=O)[C@H](C)/C=C(\C)[C@@H](O)[C@@H](OC)C(=O)[C@H](C)C[C@H](C)/C=C/C=C/C=C/1C [zotarolimus] (0.833333 µM),morphology score,[1],-0.292
same,SARS-CoV-2 infection rate,[2],119% (inactive)
CCNC(=O)CC[C@H](N)C(=O)O [L-theanine] (10 µM),morphology score,[1],0.0421
same,SARS-CoV-2 infection rate,[2],102% (inactive)
O=C(Nc1ccc(Cl)nc1)c1ccc(Cl)cc1 (10 µM),morphology score,[1],0.18
same,SARS-CoV-2 infection rate,[2],99.5% (inactive)
C[C@@H]1C[C@H]2[C@@H]3C[C@H](F)C4=CC(=O)C=C[C@]4(C)[C@@]3(F)[C@@H](O)C[C@]2(C)[C@@]1(O)C(=O)CO [flumethasone] (10 µM),morphology score,[1],-0.0494
same,SARS-CoV-2 infection rate,[2],110% (inactive)
COC(=O)CC[C@@H]1N=C(c2ccccn2)c2cc(Br)ccc2-n2c(C)cnc21 [remimazolam] (10 µM),morphology score,[1],0.132
same,SARS-CoV-2 infection rate,[2],95% (inactive)
CC1(C)O[C@@H]2C[C@H]3[C@@H]4CCC5=CC(=O)CC[C@]5(C)[C@@]4(F)[C@@H](O)C[C@]3(C)[C@]2(C(=O)CCl)O1 [halcinonide] (10 µM),morphology score,[1],0.157
same,SARS-CoV-2 infection rate,[2],106% (inactive)
CC(C)(S)C(=O)N[C@@H](CS)C(=O)O [bucillamine] (10 µM),morphology score,[1],-0.0447
same,SARS-CoV-2 infection rate,[2],107% (inactive)
CCOc1cc(C(=O)N2CCC(N3CCN(C)CC3)CC2)ccc1Nc1ncc2c(n1)N(C1CCCC1)c1ccccc1C(=O)N2C (10 µM),morphology score,[1],-0.264
same,SARS-CoV-2 infection rate,[2],122% (inactive)
C[C@H](/C=C/[C@H](C)C(C)(C)O)[C@H]1CC[C@H]2/C(=C/C=C3C[C@@H](O)C[C@H](O)C3)CCC[C@]12C [paricalcitol] (10 µM),morphology score,[1],0.0995
same,SARS-CoV-2 infection rate,[2],104% (inactive)
Fc1cc(-c2cccc3ncc(-c4cnn(C5CCNCC5)c4)nc23)cc(F)c1CN1CCOCC1 (0.833333 µM),morphology score,[1],0.0457
same,SARS-CoV-2 infection rate,[2],116% (inactive)
COCCCOc1cc(C[C@@H](C[C@H](N)[C@@H](O)C[C@H](C(=O)NCC(C)(C)C(N)=O)C(C)C)C(C)C)ccc1OC [aliskiren-hemifumarate] (10 µM),morphology score,[1],-0.0367
same,SARS-CoV-2 infection rate,[2],110% (inactive)
Nc1nc(Cl)nc2c1ncn2[C@@H]1O[C@H](CO)[C@@H](O)[C@@H]1F [clofarabine] (0.833333 µM),morphology score,[1],0.11
same,SARS-CoV-2 infection rate,[2],94.5% (inactive)
CC(C)(Oc1ccc(Cl)cc1)C(=O)OCCOC(=O)c1cccnc1 [etofibrate] (10 µM),morphology score,[1],0.105
same,SARS-CoV-2 infection rate,[2],105% (inactive)
